# HCV inh = blocks hepatitis C virus; Huh7.5.1 HCVcc-Cre infection, luciferase reporter, 44 h; Potency, µM (titrated, usually from 41.8 µM), hits mostly inhibitors; actives 3.4% (n = 340,000)
#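 Compounds are dispensed onto cells plated 4 h earlier at 1,000 per well, with HCVcc-Cre virus (about 0.5 moi) added next. Following 44 h of culture, luminescent signal is measured for 15 sec after 15 min with substrate at room temperature.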
# Pf growth 48h = P. falciparum growth inhibition at 48 hours (one generation). P. falciparum luciferase growth in erythrocytes, 48 h. Potency, µM (top dose mostly 28.7 µM), actives largely listed as inhibitors. actives 5.9% (n = 310,000)
#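 Luciferase-expressing parasites in RBCs, 2% Hct / 0.1% parasitemia final; RPMI 1640 + 0.5% Albumax; 37 C, 5% CO2, one generation; luminescence read-out, lower signal = inhibition.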
# HCMV antiviral = blocks human cytomegalovirus replication; actives 4.5% (n = 410,000); activity change, negative = inhibition, % at 57.5 µM; AID 1259415; HFF cells, HCMV-luciferase reporter, 72 h; stronger effect = lower value; in the data active = activity change below about -60%; inconclusive = no clear call, values can overlap the other calls; inactive = above about -39%
#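 Luciferase read-out from HCMV-luciferase-infected HFFs (MOI 1 PFU/cell) 72 h post infection at 37C; compounds added after 16 h cell attachment; activity normalized between buffer-only basal and Salinomycin (10uM) inhibitor controls.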
# Pf growth 96h = P. falciparum growth inhibition at 96 hour, primary screen for plastid delayed-death inhibitors; P. falciparum luciferase reporter growth, 96 h; Potency, µM (highest dose often 28.7 µM), most hits filed as inhibitors; actives 6.9% (n = 320,000); AID 504834
#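 P. falciparum expressing integrated firefly luciferase grown in erythrocytes (2% hematocrit, 0.05% parasitemia final) with compounds for 96 hours at 37 C, 5% CO2. Growth inhibition read as loss of luminescence after adding luciferase detection reagent.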
# A number is an active result; . = inactive; ? = inconclusive; / = no result given; [ ] = another dose, or the depositor's remark. Most compounds without a hit are left out; they make up all but 13% or so of the library. Unless noted, calls follow the shape of the dose curve; as a rule, active = well fitted inhibition curve with a large enough effect; inconclusive = small, poorly fitted or top-dose-only effect, or another doubt; inactive = no such curve, though single readings can be large or run the other way.
SMILES,HCV inh,Pf growth 48h,HCMV antiviral,Pf growth 96h
Cc1ccccc1-c1nc(CN2CCC(C(=O)NCCN3CCOCC3)CC2)c(C)o1,.,.,.,.
CCOC(=O)C1CCN(CC(=O)Nc2c(C(=O)OC)[nH]c3ccc(Cl)cc23)CC1,10µM,13.1µM,.,?
Cc1nc(C)c(-c2ccc(SCC(=O)Nc3ccc(Br)cc3)nn2)s1,/,/,-69,/
COc1ccc(/C=N/NS(=O)(=O)c2ccc(F)cc2)cc1COc1cc(F)ccc1[N+](=O)[O-],?,?,-66,?
O=C(O)C1Nc2c(O)cccc2C2C=CCC12 (configuration not stated),?,.,.,14.7µM
Cc1ccc(S(=O)(=O)c2nc(-c3cccs3)oc2SCc2ccc(F)cc2)cc1,/,/,.,/
CCOc1ccc(C(=O)NCCc2sc(-c3ccc(OC)c(OC)c3)nc2C)cc1,/,/,.,/
CC1=NN(C(=O)c2ccc(Br)cc2)C(O)(C(F)(F)OC(F)(F)F)C1 (configuration not stated),.,4.7µM,.,?
COc1ccc2c(c1)OC[C@H]1[C@H]2N2C(=O)c3cc(OC)ccc3NC(=O)[C@@]2(C)[C@H]1c1ccccc1,?,5.2µM,.,6.6µM
CCCCOc1ccc(/C=C/C(=O)OCC(=O)N2CC(=O)Nc3ccccc32)cc1OCC,7.94µM,10.4µM,.,?
Cc1ccc(CNC(=O)c2c3c(nc4ccccc24)C(=O)N(C2CCCCC2)C3)cc1,/,/,.,/
CCc1ccccc1N(CC)C(=O)c1c(C)oc2ncn(C)c(=O)c12,/,/,.,/
COc1ccc(CNC(=O)C(OC(=O)c2ccco2)c2ccccc2F)cc1 (configuration not stated),.,.,.,.
COc1cc(-c2noc(-c3ccc(NCc4cccnc4)c([N+](=O)[O-])c3)n2)cc(OC)c1OC,/,/,.,/
Cc1ccc(C(=O)CSc2nc3ccccc3o2)cc1,.,/,-60.8,?
CCc1cc2c(cc3c(=O)n(CC(=O)NC4CCC(C)CC4)nc(CC)n32)s1 (configuration not stated),/,/,.,/
Cc1ccccc1NC(=O)CSc1ccc(-c2cccnc2)nn1,.,.,.,10µM
O=C(c1cccs1)N1CCN(c2cccc(Cl)c2)CC1,.,.,.,.
COc1ccc(N(CC(=O)N2CCN(c3ccc(Cl)cc3)CC2)S(=O)(=O)c2c(C)n[nH]c2C)cc1,?,?,-72.7,.
Cc1ccc(NC(=O)c2ccc(N(Cc3ccccc3)S(C)(=O)=O)cc2)cc1,/,/,.,/
C/C1=C2N=C(/C=C3N=C(/C(C)=C4\[N-]C(C)(C5N=C1C(C)(CCC(=O)NCC(C)OP(=O)([O-])O[C@H]1C(O)C(n6cnc7cc(C)c(C)cc76)O[C@@H]1CO)C5CC(N)=O)C(C)(CC(N)=O)C4CCC(N)=O)C(C)(CC(N)=O)C\3CCC(N)=O)C(C)(C)C/2CCC(N)=O.[CH2-]C1OC(n2cnc3c(N)ncnc32)C(O)C1O.[Co] (some centres not stated),/,8.5µM,/,6.7µM
COC(=O)C1=C(C)NC(=O)NC1c1ccc2ccccc2c1 (configuration not stated),.,?,.,10µM
S=C1NCCc2ccc(Cl)cc2C1c1ccccc1Cl (configuration not stated),.,12µM,.,?
CN1C(=O)[C@H](Cc2ccc([N+](=O)[O-])cc2)NC1=S,.,.,-72.0,.
COc1ccccc1NC(=S)NC(NC(=O)c1ccco1)C(Cl)(Cl)Cl (configuration not stated),.,?,.,.
SMILES,HCV inh,Pf growth 48h,HCMV antiviral,Pf growth 96h
Cc1sc(NC(=O)C2CSC3(C)CCC(=O)N23)nc1-c1ccc(F)cc1 (configuration not stated),14µM,?,.,?
CC(C)(C)OC(=O)N1CCC(c2c(C(=O)NC3CCN(Cc4ccccc4)CC3)cnn2-c2cccc(F)c2)CC1,/,/,.,/
CC1CCN(C(c2ccc(F)cc2)c2sc3nc(-c4ccco4)nn3c2O)CC1 (configuration not stated),/,/,.,/
CCC(C)NC(=O)c1cccc(NC(=O)c2nsc3ccccc23)c1 (configuration not stated),/,/,.,/
CN1N=C(N)c2cn(C3OC(COP(=O)(O)O)C(O)C3O)c3ncnc1c23 (configuration not stated),?,/,-70,/
COc1cccc(C(=O)/C=C/Nc2ccc(S(=O)(=O)Nc3ncccn3)cc2)c1,.,.,.,?
CC(=O)Nc1ccc(NC(=O)C2Cc3c(-c4ccc5c(c4)OCO5)ccnc3O2)cc1 (configuration not stated),/,/,.,/
Fc1ccccc1COc1ccc(Br)cc1CNCc1cccnc1,?,13µM,.,?
Cc1csc(NC(=O)c2c(-c3c(Cl)cccc3Cl)noc2C)n1,?,?,.,/
Cn1c(CNc2cccc(Cl)c2)nnc1SCC(=O)OC1CCCCC1,.,.,-79.9,/
CCc1ccccc1NC(=O)Cn1nnc(-c2nc(-c3ccc(C)cc3)no2)c1N,/,/,.,/
CCCC(C)C(=O)Nc1nc(C)c(-c2csc(Nc3cc(Cl)ccc3C)n2)s1 (configuration not stated),?,?,.,?
Cc1ccc(C)c(NC(=O)CN(C)C(=O)CCN2C(=O)c3ccccc3C2=O)c1,.,.,.,.
CC1=CC2/C=C(\C)CCC(O)C(O)/C=C/C(=O)C23C(=O)NC(CC(C)C)C3C1C (configuration not stated),?,?,/,.
O=C(c1cccs1)N1N=C(c2ccccc2)CC1c1ccccc1O (configuration not stated),.,3.3µM,-60,.
Cc1ccccc1C(=O)Nc1ccnn1C1CCN(Cc2cccnc2)CC1,.,.,.,.
Cc1ccc(C)c2c1[nH]c1ccccc12,7.9µM,/,.,.
OCCN1CCN(c2ncnc3c2c(-c2ccccc2)cn3-c2ccc(F)cc2)CC1,.,?,.,.
Cc1noc(/C=C/c2ccco2)c1S(=O)(=O)N1CCC(C(=O)Nc2ccc(F)c(Cl)c2)CC1,/,/,-83.9,/
NC(N)=NCCN1CCCCCCC1,/,.,/,?
CCCN1C(=O)C(NC(=O)c2ccccc2OC)(C(F)(F)F)C(C(=O)OC)=C1C (configuration not stated),/,/,.,/
CC1=NN(C(N)=S)C(=O)C1N=Nc1ccccc1C (configuration not stated),.,?,.,.
CC(C)Oc1ccc(CNC(=O)CN2C(=O)CCn3nc(-c4cn(C)c5ccccc45)cc32)cc1,/,/,.,/
CCCOc1cccc(NC(=O)c2cc(C)oc2C)c1,10µM,.,?,?
CCOCCCNC(=S)N1CCC(NC(=O)c2ccco2)CC1,.,.,.,.
SMILES,HCV inh,Pf growth 48h,HCMV antiviral,Pf growth 96h
COc1ccccc1CNCCSc1nnnn1C,/,/,.,/
Cc1ccc(-n2ncc3c(N4CCCCCC4)ncnc32)cc1Cl,/,/,-90,/
O=C(Nc1ccccc1)OCCOc1ccccc1,13µM,/,.,/
Cc1cccc2[nH]c(-c3ccc(NC(=O)c4ccco4)cc3)nc12,.,.,.,0.41µM
COCCn1c(-c2ccc(Br)cc2)csc1=Nc1cccnc1,?,?,.,?
CC(Sc1ncnc2ccccc12)C(=O)Nc1ccc2c(c1)OCCO2 (configuration not stated),13µM,.,-73,.
COc1cc(C(=O)N(Cc2ccccc2)c2cccc(C)c2)ccc1OC(F)F,/,?,.,13µM
N#Cc1ccc(C23CC4CC(CC(C4)C2)C3)[nH]c1=O,.,?,.,3.7µM
O=C(CSc1nc2c(c(C(F)(F)F)n1)CCc1ccccc1-2)NCc1ccco1,?,.,.,.
COc1ccc2c(CNCCc3ccc(SC)cc3)c(C(=O)O)n(Cc3ccc(F)cc3)c2c1,/,/,-74,/
C/C(=N\O)C1(C)N(O)C(C)(C)C(c2ccco2)=[N+]1[O-] (configuration not stated),.,.,.,.

# Source: PubChem
